Laboratory results taken from PubChem BioAssay AID489008 (National Center for Advancing Translational Sciences (NCATS), 2010).
Inconclusive results are not listed. Active and inactive are the calls of the source. The call rests on the fitted dose curve; in most records, active means well fitted inhibition curve with a large enough effect; inconclusive means small, poorly fitted or top-dose-only effect; inactive means flat fitted curve, though single readings scatter.

molecular target: Ferritin light chain (Equus caballus) (UniProt P02791); experiment: Confirmation Assay for Identification of Novel General Anesthetics; settings: apoferritin 1-aminoanthracene fluorescence displacement; further: nearly all actives have a fitted effect of over 40% in size
Sequence (P02791 2-175 limits assumed): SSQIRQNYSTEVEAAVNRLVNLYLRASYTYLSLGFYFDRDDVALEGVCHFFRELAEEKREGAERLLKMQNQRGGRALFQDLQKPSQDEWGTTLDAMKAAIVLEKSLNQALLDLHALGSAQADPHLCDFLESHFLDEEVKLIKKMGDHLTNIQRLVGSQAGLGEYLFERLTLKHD
Excerpt: Anesthetic development has remained a largely empirical process. There are growing concerns about the cognitive effects of known general anesthetics and acceleration of the onset of neurodegenerative disease. The compounds' toxicity and multiple specific binding targets in the mammalian brain [4] has made them less attractive as drug leads. In this assay, a GABAergic mimetic model system, apoferritin and a profluorescent 1-aminoanthracene ligand (1-AMA), was used to construct a competitive binding assay for identification of novel general anesthetics. The assay was validated for 1-AMA using other known anesthetics, such as isoflurane (CID:3763) and propofol (CID: 4943), [6]. This particular BioAssay is a confirmation of followup compounds from primary screen AID:485281.
[1] S.L. Bianchi, T. Tran, C. Liu, S. Lin, Y. Li, J.M. Keller, R.G. Eckenhoff, and M.F. Eckenhoff, Brain and behavior changes in 12-month-old Tg2576 and nontransgenic mice exposed to anesthetics. Neurobiol Aging 29 (2008) 1002-10.
[2] Z. Xie, Y. Dong, U. Maeda, R.D. Moir, W. Xia, D.J. Culley, G. Crosby, and R.E. Tanzi, The inhalation anesthetic isoflurane induces a vicious cycle of apoptosis and amyloid beta-protein accumulation. J Neurosci 27 (2007) 1247-54.
[3] P. Honegger, and J.M. Matthieu, Selective toxicity of the general anesthetic propofol for GABAergic neurons in rat brain cell cultures. J Neurosci Res 45 (1996) 631-6.
[4] M.F. Eckenhoff, K. Chan, and R.G. Eckenhoff, Multiple specific binding targets for inhaled anesthetics in the mammalian brain. J Pharmacol Exp Ther 300 (2002) 172-9.
[5] C.A. Butts, J. Xi, G. Brannigan, A.A. Saad, S.P. Venkatachalan, R.A. Pearce, M.L. Klein, R.G. Eckenhoff, and I.J. Dmochowski, Identification of a fluorescent general anesthetic, 1-aminoanthracene. Proc Natl Acad Sci U S A 106 (2009) 6501-6.
[6] W.A. Lea, J. Xi, A. Jadhav, L. Lu, C.P. Austin, A. Simeonov, and R.G. Eckenhoff, A high-throughput approach for identification of novel general anesthetics. PLoS One 4 (2009) e7150.
Source: NIH Chemical Genomics Center [NCGC]
Assay Submitter: Roderic Eckenhoff, University of Pennsylvania
Screening Center PI: Christopher P. Austin, NIH
Probe Development: NIH Chemical Genomics Center [NCGC]
Three uL of reagents (free 1-AMA (50% saturated solution of 1-aminoanthracene
in PBS) in columns 3, 4 as negative control and 1-AMA/apoferritin mixture (10 uM horse-spleen apoferritin in 50% saturated 1-aminoanthracene in PBS) in columns 1, 2, 5-48) was dispensed into 1536-well Greiner black assay plates. Compounds (23 nL) were transferred via Kalypsys pintool equipped with 1,536-pin array (10 nL slotted pins, V&P Scientific, San Diego, CA). Titration of the positive control, propofol, were delivered via pin transfer from separate control plates to the 2nd column of each assay plate. The starting concentration of the control, dissolved in DMSO, was at 160 mM, followed by two-fold dilution points in duplicate, for a total of 16 concentrations. The plates were incubated for 10 min at room temperature, and then read on an EnVision HTS multilabel reader (Perkin-Elmer, Waltham, MA) (end point read, 3 min/plate) using Fura2 BFP excitation filter (380 nm, bandwidth 10 nm) and fluorescein emission filter (535 nm, bandwidth 25 nm) set. A LANCE/DELFIA dichroic mirror with a cutoff wavelength at 400 nm was used to maximize signal accuracy and strength. Vehicle-only plates, with DMSO being pin-transferred to the entire column 5-48 compound area, were inserted uniformly at the beginning and the end of each library in order to monitor for and record any shifts in the background. Activity was computed as the normalized fluorescence response relative to free 1-AMA and 1-AMA/apoferritin complex values. Concentration-effect relationships were derived by using curve fitting algorithms developed in-house (http://ncgc.nih.gov/pub/openhts/). […]
Potency means the concentration at half of the fitted maximal effect.

Potency, active:
O=C(COC(=O)CC1CC2CCC1C2)NC(=O)NC1CCCC1 (stereo not given) 15.8 µM, O=S(N1CCc2ccccc21)C12CC3CC(CC(C3)C1)C2 (stereo not given) 12.6 µM, COc1ccccc1CC(=O)Nc1cc(Cl)ccc1O 17.8 µM, CC1(C)CC(=O)c2c(Cc3ccccc3)noc2C1 14.1 µM, CCN(C(=O)c1ccco1)C1C2CC3CC(C2)CC1C3 (stereo not given) 14.1 µM, Cc1ccc(NCc2ccccc2O)c(C)c1 12.6 µM, COc1ccccc1C1SCCN1S(C)(=O)=O (stereo not given) 20 µM, O=S(=O)(NCCc1ccccc1)c1ccc(Br)s1 31.6 µM, O=C(COc1ccc(F)c(Cl)c1)N1CCCCCCC1 35.5 µM, O=C(CSc1nnnn1C1CCCCC1)Nc1nc2c(s1)CCCC2 31.6 µM, O=C(c1csc2ccccc12)N1CCCCCC1 31.6 µM, COc1ccccc1CC(=O)N1CCCc2ccccc21 31.6 µM, C/C(=N\Nc1ccc(F)cc1F)c1cccs1 11.2 µM, CC1CCCCN1S(=O)(=O)Cc1ccccc1Cl (stereo not given) 14.1 µM, COc1cccc(C(=O)COC(=O)CCC(=O)c2ccccc2)c1 7.94 µM, CCCCCc1ccc(C2=NNC(=O)CC2)cc1 28.2 µM, Cc1cccc(N(C(=O)Nc2ccccc2)C2=NCC(C)S2)c1 (stereo not given) 25.1 µM, Nc1nnc(SCc2ccccc2Cl)s1 14.1 µM, O=C(Nc1cccc(Cl)c1)OCc1cnc(Cl)s1 31.6 µM, Fc1ccc(NCc2ccccc2F)cc1Cl 14.1 µM, COc1cccc(CNc2ccc(F)c(Cl)c2)c1 7.94 µM, Cc1ccccc1Oc1ccccc1N 15.8 µM, O=C(COC(=O)CCc1ccccc1)NC12CC3CC(CC(C3)C1)C2 8.91 µM, Cc1ccccc1CSCC(=O)N/N=C/c1cccs1 15.8 µM, Fc1cnc(Cl)nc1NC1CCCCC1 12.6 µM, CCCC(C)NS(=O)(=O)c1ccc(OC)c(C)c1 (stereo not given) 20 µM, O=C(NC1C2CC3CC(C2)CC1C3)c1ccc(Br)o1 (stereo not given) 11.2 µM, Fc1ccccc1CNc1ccc(Cl)c(Cl)c1 10 µM, Cc1ccc(O)c(Sc2cc(C)ccc2O)c1 7.94 µM, Oc1ccc(C2C[C@H]3CC[C@@H]2C3)cc1O (stereo not given in full) 7.08 µM, O=C(COC(=O)c1cccs1)NC12CC3CC(CC(C3)C1)C2 11.2 µM, O=C(COc1ccccc1)N1CCCCCCC1 12.6 µM, O=C(OCC(=O)C12CC3CC(CC(C3)C1)C2)c1ccccn1 14.1 µM, Cc1csc(SCC(=O)NC23CC4CC(CC(C4)C2)C3)n1 15.8 µM, O=C1CC(C2CCCO2)C(=O)N1c1cccc(Cl)c1 (stereo not given) 14.1 µM, O=c1[nH]c(SCC2CCCCO2)nc2ccccc12 (stereo not given) 14.1 µM, O=C(COC(=O)C(O)c1ccccc1)NC12CC3CC(CC(C3)C1)C2 (stereo not given) 12.6 µM, Cc1cc(OCC(=O)N(C)C2CCCCC2)cc(C)c1Cl 35.5 µM, O=C(Nc1nccs1)c1csc2c1CCCC2 8.91 µM, O=C(CSc1ccccc1)N1CCc2ccccc21 20 µM
